TCR act – activates T cell receptor signaling; primary human leukocytes, anti-CD3, IL-2 HTRF, 48 h; Potency, µM (highest dose often 9.22 µM), for the others: at the highest dose activation of IL-2 secretion, usual class: activators; 330,000 tested, under 10 active; AID 504894; note: % of control where 0% means no effect
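HTRF read-out of IL-2 secretion: europium cryptate donor excited at 320nm, d2 acceptor emission at 665nm. Cells were primary human leukocytes incubated 48 hr with compounds and a-CD3 beads, supplying TCR signal only.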
TSHR antag – blocks TSH signaling through the human TSH receptor. TSHR-expressing cells, TSH-stimulated cAMP HTRF, 2 h; active compounds read low. activity change, negative = inhibition, % at 11.5 µM. P16473. 0.2% of 330,000 active. AID 504810;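 active = activity change below a set negative limit, meaning inhibition stronger than a set level, cut at about -70% in these data; inconclusive = activity change between two set negative limits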; note: % is set by controls: 0 for no effect and ±100 for the full control effect
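Read-out is FRET at 665 nm (cryptate excitation 337 nm) from a cryptate-tagged anti-cAMP antibody, competed by cell cAMP against cAMP-d2. Compounds are tested on freshly harvested TSHR cells challenged with 4nM TSH (EC80) for 2 hours at 37 deg C.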
FBPA coupling cs – counter-screen for Giardia aldolase inhibitors: coupling enzyme system. coupling enzyme system counterscreen, AmpLite Red fluorescence. activity change, negative = inhibition, % at 58.2 µM, hits read low. 0.67% of 290,000 active. AID 2472; in the data active = activity change below about -30%; note: % is set by controls: 0 for no effect and ±100 for the full control effect
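Final compound at 57.5 uM, incubated 10 min at RT with coupling enzyme reagent (glyceraldehyde-3-phosphate), then 20 min with substrate and AmpLite Red detection. Fluorescence read at 525/598 nm; tests interference with the coupling assay, not aldolase inhibition.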
TexasRed fluor – Texas Red fluorescence interference in TRb-SRC2 counter-screen | TRb/SRC2 Texas Red total fluorescence interference | Potency, µM (doses to about 106 µM), without a hit: at the highest dose fluorescence change, negative = quenching | 0.29% of 280,000 active; active = well fitted curve in either direction with a large enough effect; inconclusive = small, poorly fitted or top-dose-only effect; note: potency is the fitted concentration of half-maximal effect; % is set by controls: 0 for no effect and ±100 for the full control effect
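Human TRb ligand-binding domain at 0.6 uM with 20 nM Texas Red SRC2 peptide in Tris buffer containing 1 uM T3 and 5% DMSO, incubated with compound 5 h at ambient temperature. Total fluorescence (555/632 nm) calculated as parallel + 2 × perpendicular.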
NPSR antagonist – neuropeptide S receptor (human) antagonism, cAMP. CHO-NPSR cells, cAMP TR-FRET, antagonist mode. Potency, µM (top dose mostly 38.3 µM), for the others: at the top dose activity change, negative = inhibition, hits mostly inhibitors. Q6W5P4. 1% of 220,000 active; note: potency is the fitted concentration of half-maximal effect; % is set by controls: 0 for no effect and ±100 for the full control effect; nearly all actives have a fitted effect of over 50% in size
TRb SRC2 PPI – inhibitors of human thyroid hormone receptor beta-SRC2 interaction. P10828. TRbeta-SRC2 peptide binding, fluorescence polarization; receptor liganded with 1 µM T3. Potency, µM (titrated, usually from 106 µM), without a hit: at the highest dose activity change, negative = inhibition, actives largely listed as inhibitors. 0.065% of 280,000 active. AID 1469;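 note: potency is the fitted concentration of half-maximal effect; plate controls were bound peptide for no effect and peptide without receptor for full effect; nearly all actives have a fitted effect of over 50% in size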
Target sequence (P10828 whole entry, looked up): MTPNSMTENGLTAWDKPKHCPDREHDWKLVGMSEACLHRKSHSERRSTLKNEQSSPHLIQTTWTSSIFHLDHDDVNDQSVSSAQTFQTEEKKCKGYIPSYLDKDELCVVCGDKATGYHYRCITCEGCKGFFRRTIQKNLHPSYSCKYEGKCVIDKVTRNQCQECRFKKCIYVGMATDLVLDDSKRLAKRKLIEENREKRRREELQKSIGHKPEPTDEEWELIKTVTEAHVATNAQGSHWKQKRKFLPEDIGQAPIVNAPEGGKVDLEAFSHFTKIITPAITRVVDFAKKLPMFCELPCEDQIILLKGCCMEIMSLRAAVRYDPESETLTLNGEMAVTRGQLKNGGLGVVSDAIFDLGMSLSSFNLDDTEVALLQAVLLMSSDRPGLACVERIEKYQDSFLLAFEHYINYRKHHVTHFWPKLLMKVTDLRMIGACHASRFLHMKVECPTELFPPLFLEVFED
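Human TRb ligand-binding domain (0.6 uM) is mixed with 20 nM Texas Red SRC2 peptide and 1 uM T3; after compound addition and 5 hr at ambient temperature, polarization is measured and normalized to unbound and bound controls.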
Starred values were filed as active, the others as inactive; u = inconclusive; x = not tested or not shown; ! = not confirmed by another sample; [ ] = dose if it differs, or a comment. In the library only some 1% were active in any assay of this set; here they are far more common. Unless noted, calls come from the whole dose curve; as a rule, active = well fitted curve in the direction sought with a large enough effect; inconclusive = small, poorly fitted or top-dose-only effect, or another doubt; inactive = no such curve, though single readings can be large; an effect the other way counts as inactive or inconclusive.

SMILES | TCR act | TSHR antag | FBPA coupling cs | TexasRed fluor | NPSR antagonist | TRb SRC2 PPI
Cc1ccc(S(=O)(=O)Nc2cccc3ncccc23)s1 | 4% | -9 | -40* | -1% | 2µM* | -8%
N#C/C(=C/c1ccc(N2CCCCCC2)o1)c1cccc(F)c1 | -5% | -9 | -48* | -1% | 6.3µM* | -20%
COc1ccc(CNc2nc(-c3ccc(N(C)C)cc3)nc3ccccc23)c(OC)c1 | x | x | -37* | x | x | x
CC/C=C/CCCCCCCCCCOC(C)=O | x | x | x | 0%[201 µM] | x | -1%[201 µM]
O=C(N/N=C/c1cccc([N+](=O)[O-])c1)c1ccccc1-n1cccc1 | 0% | -1 | -38* | 0% | -10% | 0%
CC(C)CC(=O)Nc1nc2nc(-c3ccccc3)cc(=O)n2[nH]1 | x | x | x | -2% | x | 2%
O=S(=O)(Oc1ccccc1/C=N/n1cnnc1)c1ccccc1 | -4% | -2 | -49* | -2% | 7% | -7%
Cc1ccc(OCc2cc(C(=O)NC3CCCCC3)no2)cn1 | 0% | -109* | -2 | x | x | x
CC(C)CCNC(=O)CN1C(=O)CCn2nc(-c3cn(C)c4ccccc34)cc21 | x | x | x | -2% | x | -7%
Cc1ccc(S(=O)(=O)/N=C2\C=C(NS(=O)(=O)c3ccccc3)C(=O)c3ccccc32)cc1 | -1% | x | x | x | x | x
Cc1cc(C)cc(NS(=O)(=O)c2ccc3c(c2)NC(=O)C(C)S3)c1 (configuration not stated) | x | x | x | 3% | x | 0%
Cc1ccc(-c2onc(C)c2C)cc1S(=O)(=O)Nc1ccc(Cl)cn1 | x | x | x | 0% | x | 5%
O=C(OCC1CCC2OC2C1)C1CCC2OC2C1 (configuration not stated) | x | x | x | 3%[201 µM] | x | 3%[201 µM]
c1ccc2c(c1)OCCOCCOCCOCCO2 | x | x | 1 | 1% | x | -1%
NCCNCCN | x | x | -44* | -6% | x | -1%
CCOC(=O)c1ccc(NC2=CC(=O)C(=O)c3ccccc32)cc1 | 1% | -10 | x | -6% | -5%[46.1 µM] | u
CN1c2ccccc2-c2nc(SCC(=O)Nc3ccccc3)ncc2S1(=O)=O | x | x | x | 2% | x | 2%
CCN(CC)S(=O)(=O)c1cc(NC(=O)NCCCl)ccc1C | 7% | -71* | 0 | -2% | -9% | -3%
CCOC(=O)N1CCN(C2=C(NS(=O)(=O)c3ccc(C)cc3)C(=O)c3ccccc3C2=O)CC1 | 4% | -7 | x | x | x | x
N#C/C(=C\c1ccc(N2CCOCC2)o1)c1ccccc1 | -16% | -82* | -44* | u | u | -17%
Cc1ccc(N=Nc2c(O)ccc3ccccc23)c([N+](=O)[O-])c1 | x | x | x | 3%[201 µM] | x | -6%[201 µM]
CC(=O)Oc1c(C)cc(Cl)cc1C(=O)Nc1ccc([N+](=O)[O-])cc1Cl | -6%[46.1 µM] | -82* | 2 | -6% | -40% | -8%
N#C/C(=C\C1=C(N2CCOCC2)C(=C\c2ccc(Cl)cc2)/CC1)C(=O)Nc1ccccc1F | 3%[46.1 µM] | 4 | 1 | 50µM*[fluorescent] | -3% | 40µM*
CC(C)=CCC/C(C)=C\CO | x | x | x | 1%[201 µM] | x | 6%[201 µM]
CN(CCCC[C@H](CNCc1ccc(-c2ccccc2)cc1)N1C[C@H](c2ccccc2)N(CCc2ccc(Cl)c(Cl)c2)C(=O)C1=O)Cc1ccc(-c2ccccc2)cc1 | x | 3 | 0 | -2% | 10µM* | 9%
SMILES | TCR act | TSHR antag | FBPA coupling cs | TexasRed fluor | NPSR antagonist | TRb SRC2 PPI
COc1ccc(OC)c2sc(NC(=O)c3ccc(S(=O)(=O)N4CCCC4)cc3)nc12 | x | x | x | 0% | x | 2%
CC(C)c1cnc2c(c1SCC(=O)NCc1ccccc1)c(=O)n(C)c(=O)n2C | x | x | x | -1% | x | -2%
Cc1cc2cc(CNS(=O)(=O)c3ccccc3)ccc2n1C | 1% | 0 | -2 | 50µM*[fluorescent] | -10%[46.1 µM] | 45µM*
CC(NC(=O)CSc1n[nH]c(-c2ccccc2Cl)n1)c1nc2ccccc2n1C (configuration not stated) | x | x | x | -4% | x | 0%
COc1cc(CNc2ccc3[nH]c(=O)[nH]c3c2)ccc1OCC(=O)NC(C)(C)C | -10% | -12 | -30* | -4% | u | -7%
Cc1ccc(N2C(=O)[C@@H]3[C@H](C2=O)[C@H]2C=C(C(=O)c4ccccc4)C=CN2[C@@H]3C(=O)c2ccc(Cl)cc2)cc1 | 9%[46.1 µM] | 7 | -6 | 1% | -7% | 4%
COc1cc(O)c(C(=O)/C=C/c2ccccc2)c(OC)c1 | -2% | -8 | -1 | 0% | -12% | 4%
Cc1cccc(NC(=O)C(Cc2ccccc2)n2cccc2)c1C (configuration not stated) | x | x | x | 3% | x | -3%
CN1CCc2nc(SCC(=O)Nc3ccc(OC(F)(F)F)cc3)c(C#N)c(-c3cccs3)c2C1 | -6%[46.1 µM] | -8 | -51* | -9% | -58% | -2%
COc1cc2c(cc1OC)-c1c(OC)c(OC)cc3ccnc(c13)C2=O | 6% | 13 | -34*! | -2% | -19% | -9%
O=C1NC(=S)SC1=C1CCCCCC1 | -6% | -81* | 17 | -3% | -20%[7.67 µM] | 4%
CCCN1C(=O)CN(C2CCCCCC2)C(=O)C1c1ccc(OCC)c(OC)c1 (configuration not stated) | x | x | x | -2% | x | 4%
CCOC(=O)c1c(-c2ccc(C)s2)csc1NC(=O)c1ccco1 | x | -7 | 0 | -1% | 7.9µM* | 5%
Cc1ccc(Cl)cc1N1CCN(Cc2cc3c(cc2O)CCC3)CC1 | 5% | 0 | 0 | 1% | 10µM* | -3%
N=c1c2c(-c3ccccc3)c(-c3ccccc3)n(Cc3ccco3)c2ncn1Cc1ccccc1 | -1% | -2 | 4 | -6% | 10µM* | -6%
CC1CCCN(C2=C(Cl)C(=O)N(c3cccc(Cl)c3)C2=O)C1 (configuration not stated) | 3%[46.1 µM] | 4 | 12 | 0% | -44% | -1%
CCOC(=O)c1sc(/N=C/c2c(O)ccc3ccccc23)cc1C | 0%[46.1 µM] | 9 | -34* | 7% | 5% | 2%
Cc1ccc(NC(=O)c2sc3nc(C)nc(N4CCN(c5ccccn5)CC4)c3c2C)c(C)c1 | -3% | -16 | -2 | 2% | 13µM* | -4%
CCOC(=O)C1=C(C)c2ccccc2N(C(=O)OC)C1(C)C(=O)OCC (configuration not stated) | -1%[46.1 µM] | -18 | 4 | 2% | x | 3%
